# Source: PubChem BioAssay AID488969 (Vanderbilt High Throughput Screening Facility, 2010)
# Over roughly 110,000 compounds, “z-score” has its median near -0.1; the highest 2% begin near 2. This excerpt belongs to a sample that is enriched for the highest values. Active and inactive are the calls of the source.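 How the source made its calls: active means z-score in the third read window above 3 or below -3; inactive means the rest.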
# Biological target: Metabotropic glutamate receptor 8 (Rattus norvegicus) (UniProt P70579)
# Sequence (P70579 whole entry, looked up): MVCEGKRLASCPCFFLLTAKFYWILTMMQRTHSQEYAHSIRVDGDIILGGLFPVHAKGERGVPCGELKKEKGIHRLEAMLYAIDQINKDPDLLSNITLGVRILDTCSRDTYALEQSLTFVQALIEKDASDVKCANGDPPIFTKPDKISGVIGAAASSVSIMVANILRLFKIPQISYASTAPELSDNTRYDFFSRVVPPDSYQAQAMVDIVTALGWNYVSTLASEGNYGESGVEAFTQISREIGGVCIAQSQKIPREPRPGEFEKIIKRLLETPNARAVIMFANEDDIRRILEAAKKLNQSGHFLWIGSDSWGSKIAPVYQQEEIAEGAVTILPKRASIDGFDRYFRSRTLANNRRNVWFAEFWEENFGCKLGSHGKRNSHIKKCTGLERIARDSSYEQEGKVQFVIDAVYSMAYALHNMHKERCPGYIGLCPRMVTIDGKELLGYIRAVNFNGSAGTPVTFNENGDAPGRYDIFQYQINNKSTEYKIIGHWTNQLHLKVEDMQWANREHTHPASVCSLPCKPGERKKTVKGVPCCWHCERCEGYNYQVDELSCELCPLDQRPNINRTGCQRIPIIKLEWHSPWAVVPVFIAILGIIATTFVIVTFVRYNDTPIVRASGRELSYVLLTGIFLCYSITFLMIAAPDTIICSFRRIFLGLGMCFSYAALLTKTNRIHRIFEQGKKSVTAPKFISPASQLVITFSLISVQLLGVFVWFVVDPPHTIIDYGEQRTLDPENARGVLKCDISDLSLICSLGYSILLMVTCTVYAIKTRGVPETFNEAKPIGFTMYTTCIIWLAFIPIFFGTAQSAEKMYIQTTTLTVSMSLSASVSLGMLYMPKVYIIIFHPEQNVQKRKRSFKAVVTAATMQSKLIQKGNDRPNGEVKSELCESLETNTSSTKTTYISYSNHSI
# Experiment: rat mGluR8 modulators via GIRK flux, primary screen, cell-based, thallium flux, HTS (AID 488969)
# Conditions: HEK293 rat mGluR8, GIRK (G protein-gated inwardly rectifying potassium channel) thallium flux, FluoZin2; at 10 µM; stronger effect = higher value; submaximal glutamate (EC20) added with thallium
row,SMILES,z-score
1,Cc1ccc(C2N(c3ccc(F)cc3)C(=O)C3CCCN32)cc1 (centres undefined),0.214
2,O=C(CSc1ncnc2c1oc1ccccc12)NCC1CCCO1 (centres undefined),-0.215
3,S=C(NC1CCCCC1)N(CCc1nc2ccccc2[nH]1)C1CCCC1,-1.02
4,CCCCOC(=O)c1ccc(NC(=O)c2cc(Cl)ccc2OC)cc1,-0.0115
5,S=C(NN=C(C1CC1)C1CC1)Nc1ccccc1,4.43 (active)
6,CC(C)C(=O)OCC(=O)Nc1ccc(N=Nc2ccccc2)cc1,10.5 (active)
7,Cc1cc(N2C(=O)CC(Cc3ccccc3)C2=O)no1 (centres undefined),-0.0586
8,CCOC(=O)c1ccc(Oc2c(C)oc3cc(OS(C)(=O)=O)ccc3c2=O)cc1,-0.214
9,N=c1sccn1CC(=O)Nc1ccc(Cl)c(S(=O)(=O)N2CCOCC2)c1,0.131
10,CCCCCCCCCc1nc(N)n[nH]1,-0.191
11,CSc1nc2nccc(-c3ccc(-c4ccccc4)cc3)n2n1,-0.5
12,CN(C)CCCOC(=O)c1ccc(Cl)cc1Cl,0.77
13,CC(C)(C)C(=O)NC(=S)NNC(=O)c1sc2ccccc2c1Cl,13.7 (active)
14,Cc1ccc(-n2[nH]c(C)c(C=Nc3ccc4[nH]c(=O)[nH]c4c3)c2=O)cc1,-0.443
15,CC(=O)N1CCC(=NNc2ccc(S(=O)(=O)N3CCOCC3)cc2[N+](=O)[O-])CC1,0.476
16,COCCCNC(=O)c1cc2c(=O)n(C)c3ccccc3c2n1C,-0.127
17,Cc1cccc(N2CCN(C(=O)COc3ccc4c(c3)CCC4)CC2)c1C,-0.161
18,COC(=O)c1sccc1NC(=O)COc1ccccc1Cl,-0.212
19,Cc1ccc(CNCCC2=CCCCC2)cc1,2.07
20,Cc1ccc(OCC(=O)NC(=S)Nc2ccc(Br)c(C)n2)cc1,1.02
21,COC(=O)c1[nH]c2ccc(F)cc2c1NC(=O)CCN1CCN(Cc2ccc3c(c2)OCO3)CC1,-0.752
22,COc1cc(C)c(NC(=S)Nc2ccc(Cl)c(Cl)c2)cc1OC,0.396
23,CCOC(=O)c1sc(NC(=S)NC(=O)c2ccccc2)c(C(=O)OCC)c1C,0.582
24,CCNc1ccc(S(=O)(=O)N(C)C)cc1NCC(=O)Nc1ccc(F)c(Cl)c1,0.204
25,Cc1nc2ccccc2c(=O)n1/N=C/c1ccc(O)cc1,0.481

row,SMILES,z-score
1,Cc1ccc(C(=O)NN(C)c2nc3ccccc3nc2C(F)(F)F)cc1,0.198
2,Oc1cccc(/C=N/Nc2cc(N3CCOCC3)nc(N3CCOCC3)n2)c1,-0.242
3,COc1ccc(S(=O)(=O)N(CCc2ccccc2)CC(=O)O)cc1Cl,-0.104
4,Cc1cc(Cl)c(S(=O)(=O)Nc2ccc(Cl)cn2)cc1OCC(N)=O,0.203
5,Cc1ccccc1-c1nc(CN2CCC(C(=O)NCCC3=CCCCC3)CC2)c(C)o1,1.63
6,O=C(CSCc1cccc(Br)c1)N=Nc1c(O)[nH]c2ccccc12,-0.113
7,CC(C)c1c(O)nc(SCC(=O)N2CCOCC2)[nH]c1=O,-0.357
8,CCOc1ccc(N=CC2=C(O)CC(C)(C)CC2=O)cc1,0.649
9,O=C(N/N=C/C=C/c1ccc2c(c1)OCO2)c1ccc([N+](=O)[O-])cc1,0.0517
10,COc1ccccc1NC(=S)NNC(=S)Nc1ccc(OC(F)F)cc1,-0.345
11,CCSc1nnc(NC(=O)CSc2nnc(-c3c[nH]c4ccccc34)n2CC)s1,-1.46
12,Cc1ccccc1C(=O)Nc1ccccc1C(=O)N/N=C\c1ccco1,5.6 (active)
13,Nc1c(S(=O)(=O)c2cccs2)c2nc3ccccc3nc2n1Cc1ccc2c(c1)OCO2,-0.174
14,O=C(NC(Nc1nc2ccc([N+](=O)[O-])cc2s1)(C(F)(F)F)C(F)(F)F)c1ccccc1,6.52 (active)
15,Cc1ccc(C)c(C(=O)CN2C3=NCCCN3c3ccccc32)c1,0.0716
16,COc1ccc(C(=O)NC(=O)N2CCCCC2)cc1,0.975
17,C/C(=N\NC(=O)C(NC(=O)c1ccccc1)C(C)C)c1ccccc1 (centres undefined),-0.068
18,COC(=O)c1cc(NC(=O)c2cc(C)oc2C)cc(C(=O)OC)c1,0.433
19,CCOC(=O)CSc1nnc(Cc2ccccc2)n1-c1cccc(Cl)c1,-0.436
20,C=CCn1c(-c2ccc(S(=O)(=O)N3CCOCC3)cc2)csc1=Nc1ccccc1,0.017
21,CCCN(Cc1ccccc1)C(=S)Nc1cccc(C(F)(F)F)c1,-0.985
22,CCn1c2ccccc2c2cc(/C=N/n3cnnc3)ccc21,-1.04
23,C=CCN1C(=O)/C(=C2/Sc3ccccc3N2C)SC1=Nc1ccccc1C,-0.792
24,COc1ccc(NC(=S)Nc2ccc3nc(C)c(C)nc3c2)cc1,-0.104
25,O=C(Cc1cccs1)Nc1cccnc1,3.36 (active)

row,SMILES,z-score
1,Cc1ccc(C)c(NC(=O)Cc2csc(-c3ccccc3)n2)c1,-0.0885
2,CCOc1ccc(NC(=O)Cn2nnc(-c3ccccc3F)n2)cc1,3.4 (active)
3,COc1ccc(N=C2SC(C(N)=O)CC(=O)N2CCc2ccc(OC)c(OC)c2)cc1 (centres undefined),-0.154
4,Cc1ccc(CNC(=O)/C=C/c2c(Cl)cccc2Cl)cc1,-0.641
5,Cc1ccc(OS(=O)(=O)c2ccccc2)c(/C=N/N=C2\NC(=O)C(C)S2)c1 (centres undefined),-0.426
6,O=C(NC(=S)Nc1cccc(Cl)c1N1CCCC1)c1ccc(-c2cccc([N+](=O)[O-])c2)o1,4.93 (active)
7,O=C(Nc1cccc(O)c1)c1cc2nc(-c3ccccc3)cc(-c3ccccc3)n2n1,-0.00871
8,O=C(CCc1ccccc1)NC(=S)Nc1cccc(Br)c1,0.0148
9,CN(C)CCCNc1ncnc2c1cnn2-c1ccccc1,0.0262
10,CCN1CCCC1CNC(=O)c1c(O)c2c([nH]c1=O)CCCC2 (centres undefined),-0.0826
11,COC(=O)c1ccc(N2C(=O)CC(Sc3n[nH]c(C)n3)C2=O)cc1 (centres undefined),4.88 (active)
12,COc1ccc(Nc2nc(N)nc(CSc3nnc(N)s3)n2)cc1,-0.571
13,O=C(OC(C(=O)NCC1CCCO1)c1ccc(F)cc1)c1cccs1 (centres undefined),-0.0339
14,CC1CC(C)CN(Cc2nc(N)nc(Nc3ccccc3)n2)C1 (centres undefined),0.639
15,COc1ccc(N2C(=O)/C(=C/c3cccs3)NC2=S)cc1,1.07
16,Cc1cc(NS(=O)(=O)c2ccc(NC(=O)Nc3ccccc3)cc2)no1,0.82
17,Cc1ccc(/C=C2/NC(=O)N(Cc3ccccc3)C2=O)s1,-0.0544
18,CCOC(=O)C1=C(C)NC(C)=C(C(=O)OCC)C1C(=O)OCC(=O)N1c2ccccc2CC1C (centres undefined),2.55
19,COC(=O)c1ccccc1NC(=S)N(Cc1ccc2c(c1)OCO2)Cc1cc2cc(C)ccc2[nH]c1=O,2.03
20,CCc1cc(=O)oc2cc3oc(C)c(C)c3cc12,-0.296
21,COc1ccc(NC(=O)C2CCN(C(=O)c3cccs3)CC2)cc1,0.195
22,CCCCOc1ccc(CONS(=O)(=O)c2ccc(NC(C)=O)cc2)cc1Cl,-0.176
23,CCC(=C(c1ccc(OC)cc1)c1ccc(OC)cc1)c1cn(CC(O)CN2CCN(C)CC2)c2ccccc12 (centres undefined),2.63
24,Clc1ccc(N=c2ssnc2Cl)cc1,-0.0573
